GSH fluor: compound fluorescence on glutathione beads, profiling panel, artefact control, biophysical, 488/530 nm, flow cytometry. GSH beads flow cytometry, compound fluorescence 488/530 nm; stronger effect = higher value. fluorescence (KMESF) at 10 µM. 190,000 compounds, 0.25% hits; in the data active = fluorescence above about 89;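 also: glutathione beads carrying GST-tagged Bcl family fusion proteins plus one bare bead set; values are compound well signal with DMSO vehicle wells as background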
RGS16-Gao HTS: modulators of RGS16 binding to Galphao, primary screen, biochemical, human proteins, multiplexed bead flow cytometry. Regulator of G-protein signaling 16 (Homo sapiens) + Guanine nucleotide-binding protein …. bead-based flow cytometry RGS16-Galphao binding, fluorescence; actives lie on both sides. binding response (% of control), % at 10 µM. 220,000 compounds, 0.38% hits;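 also: Galphao activated by GDP with aluminum fluoride before binding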
Target sequence (O15492 whole entry, looked up): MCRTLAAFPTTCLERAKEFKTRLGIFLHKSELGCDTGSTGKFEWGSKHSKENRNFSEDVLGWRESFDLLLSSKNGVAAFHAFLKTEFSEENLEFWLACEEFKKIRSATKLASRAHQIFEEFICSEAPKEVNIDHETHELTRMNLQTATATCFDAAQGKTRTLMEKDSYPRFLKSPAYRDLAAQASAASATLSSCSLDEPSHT
Target sequence (P09471 whole entry, looked up): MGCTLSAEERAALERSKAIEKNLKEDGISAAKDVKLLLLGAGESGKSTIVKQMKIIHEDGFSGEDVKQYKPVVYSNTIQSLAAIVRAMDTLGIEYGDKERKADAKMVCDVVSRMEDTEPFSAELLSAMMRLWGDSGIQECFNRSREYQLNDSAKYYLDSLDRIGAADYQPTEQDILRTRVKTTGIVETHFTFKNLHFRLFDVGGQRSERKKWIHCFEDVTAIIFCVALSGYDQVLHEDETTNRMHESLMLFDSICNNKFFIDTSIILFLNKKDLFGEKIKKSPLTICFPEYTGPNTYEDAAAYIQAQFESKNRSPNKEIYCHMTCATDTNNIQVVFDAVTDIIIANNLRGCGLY
RGS4-Gao reg: modulators of RGS4 binding to Galphao, primary screen, biochemical, multiplexed bead flow cytometry. Guanine nucleotide-binding protein G(o) subunit alpha (Homo sapiens), P09471. actives lie on both sides. binding response (% of control), % at 10 µM. 220,000 compounds, 0.33% hits. AID 1415, 2008; in the data active = binding response below about 49% or above about 150%; inactive = in between;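 also: fluorescent Galphao activated with aluminum fluoride binding bead-coupled RGS4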
Target sequence (P09471 whole entry, looked up): as above
RGS8-Gao reg: RGS8-Galphao binding modulators, primary screen, biochemical, multiplexed bead flow cytometry; Guanine nucleotide-binding protein G(o) subunit alpha (Homo sapiens), P09471; actives lie on both sides; response (percent of control binding), % at 10 µM; 220,000 compounds, 0.34% hits; AID 1423, 2008; in the data active = response below about 60% or above about 140%; inactive = in between;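 also: Galphao activated as the GDP aluminium fluoride complex binding bead-coupled RGS8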
RGS7-Gao: RGS7-Galphao binding modulators, primary screen, biochemical, multiplexed bead flow cytometry; Guanine nucleotide-binding protein G(o) subunit alpha (Homo sapiens), P09471; actives lie on both sides; binding response (% of control), % at 10 µM; 220,000 compounds, 0.35% hits; in the data active = binding response below about 49% or above about 150%; inconclusive = no clear call, values can overlap the other calls; inactive = in between;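 also: fluorescent Galphao held in activated GDP-AlF4 state binding bead-coupled RGS7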
Avidin fluor: green autofluorescence of compounds with avidin beads – biophysical, 488/530 nm, flow cytometry, artefact control, profiling panel. compound fluorescence 488/530 nm; stronger effect = higher value. fluorescence (KMESF) at 10 µM. 220,000 compounds, 0.38% hits. AID 1775, 2009; in the data active = fluorescence above about 47
RGS4-Gao HTS: modulators of RGS–Galpha-o binding, primary screen, biochemical, multiplexed beads, flow cytometry, RGS4/7/8/16/19. shares compounds with RGS16-Gao HTS. multiplexed bead flow cytometry. RGS4–Galpha-o binding response, % at 10 µM. 1,600 compounds, 99% hits. AID 1504, 2009;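 also: fluorescently labeled Galpha-o bound to GDP with aluminium fluoride binding biotinylated RGS beads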
Avidin counter: disruption of biotin probe capture by avidin, counter-screen for RGS protein interaction modulators, biochemical, flow cytometry, bead-based | shares compounds with RGS16-Gao HTS | streptavidin beads, fluorescein-biotin binding | inhibition, % at 10 µM | 1,700 tested, under 10 active;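 active = inhibition above 50%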;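 also: median green fluorescence of gated singlet beads compared with DMSO control wells; 0% = DMSO wells and 100% = complete loss of bead fluorescence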
RGS8-Gao confirm: RGS8-Galphao binding modulators, confirmation, biochemical, multiplexed bead flow cytometry, single concentration; shares compounds with RGS16-Gao HTS; bead-based flow cytometry RGS8-Galphao binding, fluorescence; actives lie on both sides; binding response (% of control), % at 10 µM; 1,700 compounds, 3% hits; AID 1836, 2009; in the data active = binding response below about 72% or above about 130%; inactive = in between;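 also: Galphao activated as GDP AlF4 complex before binding bead RGS8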
RGS7-Gao single: RGS7-Galphao binding modulators, confirmation, biochemical, multiplexed bead flow cytometry, single concentration; shares compounds with RGS16-Gao HTS; 1,700 compounds, 7.8% hits; bead-based flow cytometry RGS7-Galphao binding; actives lie on both sides; response (percent of control binding), % at 10 µM; in the data active = response below about 75% or above about 130%; inactive = in between;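 also: fluorescent Galphao activated with GDP and aluminum fluoride binding bead-coupled RGS7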
RGS16-Gao conf: modulators of RGS16-Galphao protein binding, confirmation, biochemical, single concentration, multiplexed bead flow cytometry; 1,700 compounds, 4% hits; AID 1838, 2009; bead-based flow cytometry; actives lie on both sides; shares compounds with RGS16-Gao HTS; response (% of control binding), % at 10 µM; in the data active = response below about 74% or above about 130%; inactive = in between;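 also: Galphao activated as the GDP aluminium fluoride complex binding bead-coupled RGS16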
RGS4-Gao confirm: modulators of RGS4-Galphao protein binding, confirmation, biochemical, single concentration, multiplexed bead flow cytometry | AID 1840, 2009 | 1,700 compounds, 4% hits | actives lie on both sides | shares compounds with RGS16-Gao HTS | binding response (% of control), % at 10 µM; in the data active = binding response below about 74% or above about 130%; inactive = in between
RGS19-Gao conf: regulators of RGS19-Galphao binding, confirmation, biochemical, single point, multiplexed bead flow cytometry. shares compounds with RGS16-Gao HTS. 1,700 compounds, 5% hits. response (percent of control binding), % at 10 µM. bead-based flow cytometry RGS19-Galphao binding; actives lie on both sides. AID 1841, 2009; in the data active = response below about 50% or above about 160%; inactive = in between;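 also: 100% = no compound control and 0% = blank background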
* = called active by the depositor; ? = inconclusive; . = no result shown; [ ] = another dose, or the depositor's remark. Compounds with a hit are over-represented: about 1.2% of the library has one in this group of screens. Unless noted, no rule for the calls is given here.

SMILES	GSH fluor	RGS16-Gao HTS	RGS4-Gao reg	RGS8-Gao reg	RGS7-Gao	Avidin fluor	RGS4-Gao HTS	Avidin counter	RGS8-Gao confirm	RGS7-Gao single	RGS16-Gao conf	RGS4-Gao confirm	RGS19-Gao conf
O=C(c1cnsn1)N1CCN(c2ccccc2)CC1	23	102.4	118.5	81.5	247.6*[activator]	163*	118.5*	-0.4	102.3	100.2	99.1	99.0	94.2
CC(C)c1nc2oc3c(NCCO)ncnc3c2c2c1COC(C)(C)C2	.	95.8	92.6	98.2	?	9	.	.	.	.	.	.	.
Cc1ccc(-c2nc(NC(=O)CSc3ncn[nH]3)ns2)cc1	.	87.9	89.2	90.1	?	5	.	.	.	.	.	.	.
Cc1ccc(SCCNC(=O)/C=C/c2ccc([N+](=O)[O-])cc2)cc1	9	279.7*[activator]	113.0	135.2	112.1	17	113.0*	-1.3	100.0	102.6	102.2	102.2	95.0
O=[N+]([O-])c1ccccc1OCCOc1ccccc1[N+](=O)[O-]	.	101.5	99.5	99.8	?	7	.	.	.	.	.	.	.
CC(=O)N1CCN(S(=O)(=O)c2cccc(C(=O)OCC(=O)NC(=O)c3cccn3C)c2)CC1	15	184.9*[activator]	111.8	124.9	108.0	6	111.8*	-2.1	93.0	81.1	91.2	88.0	83.5
COC(=O)Nc1cc([N+](=O)[O-])ccc1OC	11	101.4	101.0	103.5	111.6	19	.	.	.	.	.	.	.
Cc1ccc(CN(c2ccc(C(=O)Nc3cccnc3)cc2)S(C)(=O)=O)cc1	10	4.8*	-2.8*	31.8*	15.6*	4	.	-2.6	101.2	103.8	102.6	101.7	102.8
CC(C)(C)c1nnc2sc(SC/C(O)=C(\C#N)c3nc4ccccc4[nH]3)nn2c1=O	30	177.8*[activator]	177.2*[activator]	148.1*[activator]	161.3*[activator]	5	.	0.4	101.3	94.7	97.0	95.8	86.7
CC12CCC(C(=O)Nc3ccc(Cl)cc3)([C@H](Br)C1=O)C2(C)C (stereo not given in full)	.	.	.	.	.	.	.	-0.3	101.2	106.8	103.1	99.8	105.0
CC(Sc1ncnc2ccccc12)C(=O)Nc1ccc2c(c1)OCO2 (stereo not given)	15	.	.	.	.	.	.	1.0	103.4	91.7	105.6	96.6	102.6
Cn1c(Cn2c(=O)sc3ccccc32)nnc1SCC(=O)NCc1ccco1	16	107.0	99.3	100.3	96.8	26	.	.	.	.	.	.	.
Cc1c(O)c2c3c(cccc3c1O)C(=O)N(c1ccccc1)C2=O	13	119.7	163.7*[activator]	142.5*[activator]	161.0*[activator]	2	.	-1.2	95.4	92.3	93.4	92.5	91.7
CSc1ccc(S(=O)(=O)NC2CCCCCC2)cc1	14	110.2	104.4	104.3	102.4	9	.	.	.	.	.	.	.
CCCCC(=O)Nc1ccc(C(=O)N2CCC(C(=O)OCC)CC2)cc1	33	138.1	102.2	110.5	105.4	3	.	.	.	.	.	.	.
O=C1CCCc2ccccc2N1Cc1ccc(F)cc1	14	103.5	111.4	102.7	169.9*[activator]	40	111.4*	-0.1	101.9	103.5	107.0	103.8	95.2
CCN(CC)S(=O)(=O)c1ccc(N/N=C(\C)c2ccc3c(c2)OCO3)c([N+](=O)[O-])c1	11	99.7	100.3	99.9	99.8	17	.	.	.	.	.	.	.
CCCCOC(=O)C1[C@H]2C(=O)N(c3ccccc3CC)C[C@]23C=C[C@H]1O3 (stereo not given in full)	28	95.3	97.3	95.8	104.5	16	.	.	.	.	.	.	.
O=C(Nc1ccc(Cl)c(Cl)c1)OCCNC(=O)c1ccncc1	11	104.2	96.1	81.4	?	11	.	-0.1	102.5	106.4	105.3	103.7	92.3
CC(CCc1ccccc1)NC(=O)CSc1nccc(=O)[nH]1 (stereo not given)	43	7.1*	12.2*	21.1*	10.9*	-2	.	-1.0	97.3	79.3	91.4	90.5	78.8
O=C(O)CCSc1ncnc2sc(-c3ccccc3)cc12	.	235.7*[activator]	262.4*[activator]	114.0	?	86*	.	-0.4	98.1	101.1	98.3	100.3	112.6
CC(NC(=O)c1ccc2nc[nH]c2c1)c1ccccc1 (stereo not given)	25	112.0	102.8	106.5	109.0	11	.	.	.	.	.	.	.
O=C(NCCCN1CCOCC1)c1sc2cc([N+](=O)[O-])ccc2c1Cl	17	24.9*	100.3	75.0	?	6	100.3*	0.5	64.6*	95.1	13.1*	78.9	29.7*
CC(C)N(CC#CCC(O)(c1ccccc1)c1ccccc1)C(C)C	7	97.8	101.0	101.8	97.9	2	.	.	.	.	.	.	.
Clc1ccccc1Nc1c2c(nc3ncnn13)CCC2	33	101.9	98.1	100.6	97.2	15	.	.	.	.	.	.	.
CN=C1c2cc3c(Br)c(OC)ccc3n2CCN1C	8	153.4	151.5*[activator]	97.5	127.5	16	.	-0.8	103.8	95.0	105.4	99.4	96.0
CCNC(=S)Nc1cc(OCC)c(NC(=O)c2cccs2)cc1OCC	6	50.2	43.5*	61.5	36.1*	7	.	-1.8	101.0	100.2	101.0	100.5	95.4
